Reference: the supplement of paper PMC10981050
Values joined by “and” are separate entries in the source; they are usually repeats but may differ in a detail not shown here. Identical values can stand only once. Counter-ions that a name gives are not always drawn.

Columns and labels:
Assay in all cases: cell viability relative to vehicle control; higher = less cytotoxic
Details in all cases: 10 µM
K562 = test system: K562
Outline: (§1)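 After removal of identity-inconsistent compounds, the Selleck bioactive, kinase and epigenetic probe libraries were screened on CRISPR-edited mutant clones and isogenic wild-type clones of four leukaemia lines. Plates were 384-well, each well holding 2000 cells in 50 µL medium and receiving a single 10 µM acoustically dispensed dose. CellTiter-Glo luminescence was read 48 h later, after the supernatant was taken off. Genedata Screener was used to express viability as percent of the on-plate vehicle control.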

MARIMO = test system: MARIMO
Outline: as §1

MOLM14 = test system: MOLM14
Outline: as §1

OCI-AML2 = test system: OCI-AML2
Outline: as §1

SMILES	cell viability (K562; SRSF2 genotype: SRSF2 P95H/wt)	cell viability (K562; SRSF2 genotype: SRSF2 wt/wt)	cell viability (MARIMO; SRSF2 genotype: SRSF2 P95H/wt)	cell viability (MARIMO; SRSF2 genotype: SRSF2 wt/wt)	cell viability (MOLM14; SRSF2 genotype: SRSF2 P95H/wt)	cell viability (MOLM14; SRSF2 genotype: SRSF2 wt/wt)	cell viability (OCI-AML2; SRSF2 genotype: P95H/wt)	cell viability (OCI-AML2; SRSF2 genotype: wt/wt)
O=C1CC(=O)c2c(Cl)c(Cl)c(Cl)c(Cl)c21	92.3% and 95%	92.2%	99.7%	96.6%	95.3%	93.7%	99.7%	104%
CC(C)[C@H]1C(=O)N[C@@H](CCCNC(=N)N)C(=O)NCC(=O)N[C@@H](CC(=O)O)C(=O)N[C@H](Cc2ccccc2)C(=O)N1C [Cilengitide trifluoroacetate]	98.5% and 105%	101%	102%	99.1%	103%	99.5%	104%	109%
O=C(O)c1cc(C(=O)O)c(C(=O)N(Cc2cccc(Oc3ccccc3)c2)[C@H]2CCCc3ccccc32)cc1C(=O)O	119% and 108%	113%	102%	103%	105%	101%	106%	105%
Cn1c(N2CCCCS2(=O)=O)nc(C(=O)NCc2ccc(F)cc2)c(O)c1=O	110%	113%	108%	115%	112%	111%	112%	102%
CNC(=O)c1ccc(C)c(-n2c(C)cc(OCc3ccc(F)cc3F)c(Br)c2=O)c1	74% and 77.8%	82.4%	65.6%	58.4%	69.8%	78.8%	72.8%	72.2%
CCCS(=O)(=O)Nc1ccc(F)c(C(=O)c2c[nH]c3ncc(-c4ccc(Cl)cc4)cc23)c1F [Vemurafenib (PLX4032, RG7204)]	92.8% and 102%	94.8%	92.6%	106%	102%	108%	111%	105%
O=C(CCc1ccc(O)cc1)c1c(O)cc(O)cc1O [Phloretin]	96.9% and 94.4%	98.1%	93.5%	90.2%	91%	95.7%	87.5%	87.9%
O=c1[nH]c(=O)n([C@H]2C[C@H](O)[C@@H](CO)O2)cc1Br [Bromodeoxyuridine (BrdU)]	90.5% and 102%	96.1%	91.2%	88%	80.8%	79.1%	90.5%	99.9%
Nc1ncnc2c1ncn2[C@@H]1O[C@H](CO)[C@@H](O)[C@@H]1O [Vidarabine (Vira-A)]	94.6% and 101%	97%	89.9%	93.4%	92.5%	96.1%	101%	102%
C[N+]1(C)CCCC1C(=O)[O-] (stereo not drawn) [Stachydrine]	99.9% and 99.1%	105%	97.3%	100%	99.6%	104%	106%	102%
CCN(CC)CCOC(=O)c1ccc(N)cc1Cl [Chloroprocaine HCl]	95.2% and 93.5%	97.1%	103%	115%	98%	99.3%	90.7%	113%
Cc1ncc([N+](=O)[O-])n1CC(C)O (stereo not drawn) [Secnidazole (Flagentyl)]	100% and 109%	106%	100%	105%	104%	108%	114%	93.1%
C=C(C)[C@@H]1CC[C@]2(C(=O)O[C@@H]3O[C@H](CO[C@@H]4O[C@H](CO)[C@@H](O[C@@H]5O[C@@H](C)[C@H](O)[C@@H](O)[C@H]5O)[C@H](O)[C@H]4O)[C@@H](O)[C@H](O)[C@H]3O)CC[C@]3(C)[C@H](CC[C@@H]4[C@@]5(C)CC[C@H](O[C@@H]6OC[C@H](O)[C@H](O)[C@H]6O[C@@H]6O[C@@H](C)[C@H](O)[C@@H](O)[C@H]6O)[C@@](C)(CO)[C@@H]5CC[C@]43C)[C@@H]12 [Anemoside B4]	93.9% and 103%	92%	96.1%	110%	96.9%	97.4%	93.2%	105%
C[C@@H]1CC[C@@]2(NC1)O[C@H]1C[C@H]3[C@@H]4CC=C5C[C@@H](O[C@@H]6O[C@H](CO)[C@@H](O[C@@H]7O[C@@H](C)[C@H](O)[C@@H](O)[C@H]7O)[C@H](O)[C@H]6O[C@@H]6O[C@@H](C)[C@H](O)[C@@H](O)[C@H]6O)CC[C@]5(C)[C@H]4CC[C@]3(C)[C@H]1[C@@H]2C [Solamargine]	85.3% and 85.5%	81.8%	51.5%	89.6%	81.6%	81.6%	91%	87.2%
Nc1ncnc2n[nH]c(Nc3ccc(F)cc3)c12	86.7% and 96.4%	82.6%	70%	67.5%	69.2%	71.8%	65.5%	63.8%
C=CC(=O)Nc1cccc(Nc2nc(Nc3ccc(NC4CN(CCF)C4)cc3OC)ncc2C(F)(F)F)c1	55.2% and 53.1%	64.8%	22.3%	19.6%	4.64%	10.4%	12.3%	17.9%
CCCNC(C)C(=O)Nc1ccccc1C (stereo not drawn) [Prilocaine]	87.8% and 85.9%	86.8%	79.4%	90.5%	93.3%	85.6%	89.1%	90.7%
COc1cc2nccc(Oc3ccc(NC(=O)C4(C(=O)Nc5ccc(F)cc5)CC4)cc3)c2cc1OC	9.94% and 12.3%	20.6%	69.1%	66.8%	5.29%	5.9%	19.2%	28%
COc1cccc(/C=N/N(C(=O)C(F)(F)F)c2ccc(C)cc2C)c1	90.5% and 95.3%	99.8%	83.5%	102%	98.5%	105%	101%	106%
CCCCNc1ncc(-c2ccc(CN3CCOCC3)cn2)c(NC2CCC(O)CC2)n1 (stereo not drawn)	70.7% and 94.8%	88%	60.7%	62.3%	7.3%	4.78%	16.1%	22.9%
C[C@]12CCC(=O)C=C1CC[C@@H]1[C@@H]2[C@@H](O)C[C@@]2(C)[C@H]1CC[C@]2(O)C(=O)CO [Hydrocortisone (Cortisol)]	99.7% and 98.6%	110%	105%	99%	107%	100%	109%	118%
